The values that follow come from PubChem BioAssay.

Experiment [1] is described as follows: StAR promoter reporter inhibitors, counter-screen for LRH-1 inverse agonist project, cell-based, luminescence, high throughput (AID 651611). Conditions: StAR promoter luciferase reporter counterscreen, at 3.6 µM, hits give high values. A general note: Counterscreens check selectivity or assay interference.
In experiment [2] the target is Nuclear receptor subfamily 5 group A member 2 (Homo sapiens) (UniProt O00482). As to the kind of experiment: NR5A2 activity suppression in reporter cells – cell-based, luminescence, confirmation (AID 651613; in the data active means inhibition above about 42%;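 further: HEK293T cells co-transfected with LRH-1 and StAR promoter luciferase reporter; 0% = vehicle wells and 100% = parental cells lacking receptor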). To be noted: cell-based LRH-1 luciferase reporter, inverse agonism; at 3.6 µM; hits give high values. (A reporter such as luciferase makes a cellular process visible.)
Chain of Nuclear receptor subfamily 5 group A member 2 (Homo sapiens) (O00482 whole entry, looked up): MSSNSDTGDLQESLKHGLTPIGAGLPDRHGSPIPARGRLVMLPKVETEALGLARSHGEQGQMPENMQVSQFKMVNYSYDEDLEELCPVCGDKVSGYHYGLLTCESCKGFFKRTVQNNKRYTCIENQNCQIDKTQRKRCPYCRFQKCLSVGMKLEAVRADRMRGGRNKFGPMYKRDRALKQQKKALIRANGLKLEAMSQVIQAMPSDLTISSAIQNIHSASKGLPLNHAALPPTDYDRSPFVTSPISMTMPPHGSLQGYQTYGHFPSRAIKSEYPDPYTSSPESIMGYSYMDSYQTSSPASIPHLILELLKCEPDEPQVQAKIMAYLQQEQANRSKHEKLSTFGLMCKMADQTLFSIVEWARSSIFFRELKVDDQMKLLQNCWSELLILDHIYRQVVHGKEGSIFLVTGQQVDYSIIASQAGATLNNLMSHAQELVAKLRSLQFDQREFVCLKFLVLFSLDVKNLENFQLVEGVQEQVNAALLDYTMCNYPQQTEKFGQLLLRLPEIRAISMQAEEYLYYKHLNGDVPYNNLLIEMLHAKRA

Experiment [3] has as its target Steroidogenic factor 1 (Homo sapiens) (UniProt Q13285). Put plainly: inverse agonism at SF1 nuclear receptor – cell-based, luminescence, high throughput, counter-screen for LRH-1 inverse agonist project (AID 651614; in the data active means inhibition above about 44%;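 further: cells cotransfected with StAR promoter reporter and SF1 expression vector; 0% = vehicle on cells with receptor and 100% = vehicle on cells lacking receptor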). To be noted: cell-based SF1 luciferase reporter, at 3.6 µM, hits give high values.
Experiment [4] in a line: compounds suppressing VP16-driven luciferase signal – cell-based, luminescence, high throughput, counter-screen for LRH-1 inverse agonist project (AID 651615; in the data active means inhibition above about 33%). Conditions: Gal4-VP16 luciferase reporter cells, at 3.6 µM, hits give high values.

A number with no mark means an inactive call. Activity calls are given as the source filed them. Unless noted, no stated cut-off is given here; in the data, active means inhibition above about 28%; inactive means the rest.

Chain of Steroidogenic factor 1 (Homo sapiens) (Q13285 whole entry, looked up, the tested form may be a part): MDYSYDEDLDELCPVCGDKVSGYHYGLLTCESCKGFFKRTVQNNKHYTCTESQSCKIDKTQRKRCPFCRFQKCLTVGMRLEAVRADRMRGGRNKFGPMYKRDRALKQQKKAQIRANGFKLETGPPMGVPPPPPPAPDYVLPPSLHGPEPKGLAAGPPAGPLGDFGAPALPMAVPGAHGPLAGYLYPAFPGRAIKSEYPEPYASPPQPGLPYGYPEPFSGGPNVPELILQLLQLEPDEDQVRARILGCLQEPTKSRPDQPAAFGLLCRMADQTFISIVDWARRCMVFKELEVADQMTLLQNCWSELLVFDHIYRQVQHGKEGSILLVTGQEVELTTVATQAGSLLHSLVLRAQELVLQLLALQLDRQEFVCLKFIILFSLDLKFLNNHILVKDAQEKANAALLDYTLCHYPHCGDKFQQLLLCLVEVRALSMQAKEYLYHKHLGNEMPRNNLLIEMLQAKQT

One may read the inhibition as the change of the read-out against control, counted positive when it falls. On to `COc1ccc(OC)c(C2NC(=O)c3sc(=S)n(-c4ccccc4)c3N2)c1` (configuration not stated), for which the inhibition was 10.5% in experiment [1], 53.5% (active) in experiment [2], 45.4% (active) in experiment [3] and -4.35% in experiment [4].
The corresponding values for `COc1ccc(NC(=O)COc2cccc3c2CCN(C)C3=O)c(OC)c1` are 20.5%, 65.9% (active), 61.6% (active) and -23.8%.
In the same order, the values of `O=C(Cc1ccc(Cl)cc1Cl)Nc1ccncc1` are 16.2%, 76.1% (active), 72.9% (active) and 48.6% (active).
In the same order, the values of `COc1ccc2c(/C=C/c3cc[n+](C)cc3)c[nH]c2c1` are 28.7% (active), 64.1% (active), 56.3% (active) and 50.9% (active).
For the compound `Cc1ccc(C)c(-c2cc(C(=O)N/N=C/c3cccnc3)c3ccccc3n2)c1`, the inhibition in experiment [1] was 9.19%; in experiment [2] it was 51.1% (active); in experiment [3] it was 44.9% (active); in experiment [4], 5.29%.
Regarding `Cc1c(F)cccc1NS(=O)(=O)c1ccc(N2CCCC2=O)cc1`, the inhibition in experiment [1] is -2.14%; in experiment [2], 56% (active); in experiment [3] it was 47.1% (active); in experiment [4] it was 3.58%.
`O=C1CCCN2N=C(SCC(=O)Nc3ccc(Br)cc3)SC2=N1`: the inhibition in experiment [1] is -4.32%; in experiment [2] it was 49.1% (active); in experiment [3], 48.8% (active); in experiment [4], -7.91%.
In the same order, the values of `O=C(Nc1ccccc1Cl)c1ccc([N+](=O)[O-])o1` are 29.4% (active), 63.9% (active), 75.9% (active) and -5.01%.
Turning to `Cn1c(CN2CCN(c3cccc(Cl)c3)CC2)nc2ccccc21`, the inhibition in experiment [1] is -11.3%; in experiment [2], 23.1%; in experiment [3], 36.9%; in experiment [4] it was -12.9%.
Consider `CC(=O)Nc1ccc(NC(=O)CSc2nc(N)c(NC(=O)c3ccco3)c(=O)[nH]2)cc1`, for which the inhibition is 13.1% in experiment [1], 51.4% (active) in experiment [2], 48.4% (active) in experiment [3] and -7.2% in experiment [4].
The corresponding values for `Cc1cc2ncn(/N=C/c3ccc([N+](=O)[O-])s3)c2cc1C` are 12.7%, 60% (active), 58.6% (active) and -1.24%.
As to `CCCn1c(NC(=O)c2ccc([N+](=O)[O-])o2)nc2ccccc21`, the inhibition was 18.9% in experiment [1], 51.3% (active) in experiment [2], 21.2% in experiment [3] and -2.27% in experiment [4].
As for `Cc1cc(OCC(=O)N2CCC(O)CC2)c2c(C)cc(=O)oc2c1`, the inhibition in experiment [1] was 5.07%; in experiment [2], 44.8% (active); in experiment [3] it was 35.2%; in experiment [4] it was -6.7%.
Take `Cc1c(C)c2ccc(OCC(=O)N3CCN(C(=O)C4COc5ccccc5O4)CC3)cc2oc1=O` (configuration not stated): the inhibition in experiment [1] is 14.4%; in experiment [2] it was 60.4% (active); in experiment [3], 59.1% (active); in experiment [4] it was -17.1%.
The corresponding values for `Cc1cc(=O)oc2cc(O)cc(OCc3ccccc3)c12` are 26%, 51.7% (active), 45.2% (active) and -8.41%.
Take `CC(=O)c1ccc(NC(=O)CN2C(=O)NC3(CCc4ccccc43)C2=O)cc1` (configuration not stated): the inhibition in experiment [1] was 12.2%; in experiment [2], 61.5% (active); in experiment [3], 49.3% (active); in experiment [4], -0.14%.
The corresponding values for `CCn1c2ccccc2c2cc(/C=N/n3cnnc3)ccc21` are -4.6%, 30.4%, 19.8% and 10.1%.
The corresponding values for `COc1ccc(Oc2ccccc2/C=N/O)cc1` are 2.42%, 57% (active), 58.1% (active) and 42.5% (active).
In the same order, the values of `OC[C@@H]1CN(Cc2ccc(-c3ccccc3)cc2)C[C@H](n2cnc3c(NCc4ccco4)ncnc32)O1` are 22.7%, 63.7% (active), 65% (active) and 33.6% (active).
With `Cc1cccc(NC(=O)COC(=O)Cc2cccs2)c1C`, the inhibition in experiment [1] was 0.39%; in experiment [2] it was 53.8% (active); in experiment [3], 46.9% (active); in experiment [4], 14.1%.
In the same order, the values of `COc1ccc(N=C2NN=C(c3c(C)[nH]c4ccccc34)CS2)cc1` are -7.38%, 43.1% (active), 32.1% and -7.14%.
In the same order, the values of `CCOC(=O)CC1CCCCN1C(=O)c1cc(COc2cccc3cnccc23)on1` (configuration not stated) are 39% (active), 58.9% (active), 62.1% (active) and 61.4% (active).
The corresponding values for `CCCC(=O)Nc1sc2c(c1C(=O)Nc1ccccn1)CCCC2` are -1.01%, 47.1% (active), 53.8% (active) and 5.28%.
With `Cc1ccccc1NC(=S)NCc1ccc2[nH]c3c(c2c1)CCCC3`, the inhibition is -0.36% in experiment [1], 17.9% in experiment [2], 28.9% in experiment [3] and 9.36% in experiment [4].
Turning to `Cc1cc2ccccn2c1C(=O)c1cccc([N+](=O)[O-])c1`, the inhibition is 10.1% in experiment [1], 44% (active) in experiment [2], 42% in experiment [3] and -4.87% in experiment [4].
`Cc1cc(OCC(=O)NC2CC2)c2c(C)c(C)c(=O)oc2c1`: the inhibition is 13.4% in experiment [1], 65.4% (active) in experiment [2], 53.2% (active) in experiment [3] and -21.9% in experiment [4].
As for `COc1ccc(CN(C)C(=O)CCl)cc1`, the inhibition in experiment [1] was 14.9%; in experiment [2], 53.5% (active); in experiment [3], 52.9% (active); in experiment [4], -5.19%.
The corresponding values for `Cc1ccc(-n2nc(C)c(NC(=O)CCl)c2C)cc1C` are 57.9% (active), 66.8% (active), 66.8% (active) and -60.3%.
As for `CC(=O)c1cccc(NC(=O)c2ccc([N+](=O)[O-])o2)c1`, the inhibition in experiment [1] is 25%; in experiment [2] it was 61.7% (active); in experiment [3], 61.9% (active); in experiment [4], -5.65%.
In the same order, the values of `Cc1cc(-c2nnc(SCC(=O)Nc3cccc(C)c3C)n2N)n[nH]1` are 5.59%, 53.3% (active), 48.2% (active) and -4.91%.
For the compound `Cc1onc(-c2c(F)cccc2Cl)c1C(=O)O/N=C(\N)c1ccc([N+](=O)[O-])o1`, the inhibition was 11.6% in experiment [1], 70.9% (active) in experiment [2], 60.4% (active) in experiment [3] and -7.18% in experiment [4].
For `CCCNC(=O)c1sc2c(c1C(=O)Nc1ccccn1)CCCC2`, the inhibition in experiment [1] is -1.58%; in experiment [2], 47.1% (active); in experiment [3], 42.7% (active); in experiment [4], 14.3%.
The corresponding values for `O=C(COC(=O)C1CC1)NCCc1ccc(Cl)cc1` are 4.21%, 45.3% (active), 39.1% and -2.95%.
The corresponding values for `Cc1ccc(NC(=O)Cc2nnc(SCC(=O)Nc3ccc(N4CCOCC4)cc3)n2C)cc1` are 6.95%, 59.7% (active), 51.9% (active) and 12%.
The corresponding values for `O=C(Nc1ccc(F)cc1)C(c1cc2ccccc2o1)N1CCN(c2cccc(C(F)(F)F)n2)CC1` (configuration not stated) are 11%, 24.9%, 35.4% and 16.1%.
As for `Cc1ccc(Cl)cc1N1CCN(C(=O)C(C)n2ncn3cccc3c2=O)CC1` (configuration not stated), the inhibition in experiment [1] was 7.03%; in experiment [2], 35.4%; in experiment [3], 41.2%; in experiment [4] it was 2.84%.
On to `COc1cc([N+](=O)[O-])ccc1NC(=O)Cn1ccsc1=N`, for which the inhibition in experiment [1] was 4.07%; in experiment [2] it was 59.9% (active); in experiment [3], 57.6% (active); in experiment [4], -3.33%.
The corresponding values for `NC(=S)N/N=C/c1ccc(-n2nncc2-c2ccc(Cl)cc2)cc1` are 12%, 51.6% (active), 56.4% (active) and 6.68%.
On to `O=C(Nc1cccc(NC(=O)c2ccccc2Cl)c1)c1ccc([N+](=O)[O-])o1`, for which the inhibition in experiment [1] was 33.1% (active); in experiment [2] it was 58.8% (active); in experiment [3] it was 66.8% (active); in experiment [4], -5.43%.
The corresponding values for `Nc1ccc(Oc2ccc(Cl)cc2)cc1` are 1.47%, 35.2%, 31% and -7.96%.
The corresponding values for `O=C(Nc1ccc(Oc2ccccc2)cc1)c1csc([C@H]2C[C@H](O)[C@@H](CO)O2)n1` are 27.6%, 56.6% (active), 61.1% (active) and 54.4% (active).
The corresponding values for `CCCOc1ccc(NC(=O)CC2C(=O)N(C)C(=S)N2Cc2ccc3c(c2)OCO3)cc1` (configuration not stated) are 6.7%, 57.6% (active), 53.2% (active) and 5.2%.
With `CCOc1ccc(CCNC(=O)COC(=O)COc2ccc(Br)cc2)cc1OCC`, the inhibition in experiment [1] was 4.03%; in experiment [2], 49.1% (active); in experiment [3] it was 56.3% (active); in experiment [4] it was 4.38%.
For the compound `COc1ccc(CCNC(=O)COC(=O)C23CC4CC(CC(C4)C2)C3)cc1`, the inhibition was 17.5% in experiment [1], 57% (active) in experiment [2], 48.7% (active) in experiment [3] and 1.82% in experiment [4].
As to `c1cnn(-c2nc(N3CCOCC3)nc(N3CCOCC3)n2)c1`, the inhibition was 29.5% (active) in experiment [1], 63.6% (active) in experiment [2], 48.2% (active) in experiment [3] and 20.2% in experiment [4].
As for `O=C(C[n+]1ccc(Cc2ccccc2)cc1)Nc1ccc([N+](=O)[O-])cc1Cl`, the inhibition is 5.98% in experiment [1], 54.7% (active) in experiment [2], 45.6% (active) in experiment [3] and 5.52% in experiment [4].
Consider `CCCc1cc(=O)oc2cc(C)cc(OCC(=O)Nc3ccccn3)c12`, for which the inhibition in experiment [1] was 2.99%; in experiment [2], 60.1% (active); in experiment [3] it was 61.8% (active); in experiment [4] it was 3.1%.
For `Cc1c(NC(=O)C(C)OC(=O)c2ccc([N+](=O)[O-])s2)c(=O)n(-c2ccccc2)n1C` (configuration not stated), the inhibition is 20% in experiment [1], 23.3% in experiment [2], 19.4% in experiment [3] and -10.5% in experiment [4].
The corresponding values for `O=C(CSc1nnc(CNC(=O)c2ccccc2F)o1)Nc1ccc2c(c1)OCCO2` are 10.5%, 56.9% (active), 51.6% (active) and -7.98%.
In the case of `c1csc(CCNc2ncnc3sc4c(c23)CCC4)c1`, the inhibition in experiment [1] was 10.5%; in experiment [2], 63.7% (active); in experiment [3], 60.7% (active); in experiment [4], 48.9% (active).
In the same order, the values of `O=C(CN1C(=O)NC2(CCCCC2)C1=O)NCCc1c[nH]c2ccccc12` are 10.1%, 47.8% (active), 56.5% (active) and 3.42%.
As for `COc1cc(C(=O)Nc2ccccc2C2COC(=O)C2=N)cc(OC)c1OC` (configuration not stated), the inhibition in experiment [1] is 8.92%; in experiment [2], 45.5% (active); in experiment [3], 45.2% (active); in experiment [4] it was -1.69%.
In the same order, the values of `CC[C@H](CO)Nc1nc(Nc2cccc(Cl)c2)c2ncn(C(C)C)c2n1` are 26%, 49.3% (active), 38.4% and 35.9% (active).
